Data: PubChem BioAssay (EPA / NIEHS)
The source made the active and inactive calls. The calls were made as follows: active = hit-call score of the fitted dose curve at least 0.9, where 1 is the maximum; inactive = score below 0.9.

Legend:
[1] = ATG_CRE_CIS: Attagene CIS-FACTORIAL HepG2 Assay for human cAMP Responsive Element (CRE) binding protein 3 (AID 2282926); conditions: HepG2 CRE cis-reporter, Attagene multiplexed mRNA; actives raise or lower the signal
Summary of the method: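 Endogenous transcription factor activity read via CRE-regulated reporter transcripts in transfected HepG2 cells. After 24 h exposure, RNA was reverse-transcribed, amplified, fluorescently labelled and sized by capillary electrophoresis; gain or loss fitted against DMSO.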

[2] = biological target: CCAAT/enhancer-binding protein beta (Homo sapiens) (UniProt P17676); test: ATG_C_EBP_CIS: Attagene CIS-FACTORIAL HepG2 Assay for human CCAAT/Enhancer Binding Protein (C/EBP) beta (AID 2282927); conditions: HepG2 Attagene cis-factorial transcription factor reporter; actives raise or lower the signal
Summary of the method: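 Following a 24 h incubation with test chemical, transfected HepG2 cells yielded RNA whose reporter transcripts were quantified by RT-PCR and fluorescent capillary electrophoresis, with DMSO serving as baseline for bidirectional fitting.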

[3] = ATG_CMV_CIS: Attagene CIS-FACTORIAL HepG2 Assay for human CMV (Internal Marker) (AID 2282928); conditions: HepG2 CMV promoter reporter, transcription factor profiling; actives raise or lower the signal;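 also: endpoint acts as a background internal control marker rather than a target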
Summary of the method: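 Reporter transcripts from transfected HepG2 cells are isolated after 24 h of chemical dosing, reverse-transcribed and amplified. Fragments labeled with 6-FAM are cut with HpaI and quantified by capillary electrophoresis; DMSO defines baseline.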

[4] = ATG_DR4_LXR_CIS: Attagene CIS-FACTORIAL HepG2 Assay for human Liver X Receptor (LXR), DR4 submotif (AID 2282929); conditions: HepG2 Attagene DR4 cis-reporter, mRNA transcription; actives raise or lower the signal
Summary of the method: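 HepG2 cells transiently transfected with cis-promoter-driven multiplexed reporter units (DR4 element) were dosed for 24 h. Reporter mRNA was quantified by RT-PCR, fluorescent primer extension, HpaI digestion and capillary electrophoresis; bidirectional fitting versus DMSO baseline.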

[5] = biological target: Aryl hydrocarbon receptor (Homo sapiens) (UniProt P35869); test: ATG_Ahr_CIS: Attagene CIS-FACTORIAL HepG2 Assay for human Aryl Hydrocarbon Receptor (Ahr) (AID 2282930); conditions: HepG2 AhR cis-factorial reporter transcription; actives raise or lower the signal
Summary of the method: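 Values derive from bidirectional fitting against DMSO negative control. Underlying signal: cis-element reporter mRNA in transiently transfected HepG2, harvested 24 h post-dose and measured by RT-PCR plus capillary electrophoresis.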

[6] = ATG_AP_1_CIS: Attagene CIS-FACTORIAL HepG2 Assay for human Activator Protein 1 (AP-1) (AID 2282931); conditions: HepG2 Attagene cis-factorial AP-1 reporter mRNA; actives raise or lower the signal
Summary of the method: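 HepG2 cells transiently transfected with cis-element-driven multiplex reporter units; 24 h compound exposure. Reporter mRNA quantified by RT-PCR, FAM-labelled fragments resolved by capillary electrophoresis; bidirectional fit versus DMSO baseline.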

[7] = ATG_AP_2_CIS: Attagene CIS-FACTORIAL HepG2 Assay for human Activator Protein 2 (AP-2) (AID 2282932); conditions: HepG2 AP-2 cis-reporter, Attagene transcription factor profiling; actives raise or lower the signal
Summary of the method: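 Assay in transfected HepG2 with promoter-regulated reporters, 24 h incubation after dosing. Signal is reporter mRNA fluorescence (RT-PCR, capillary electrophoresis), analysed for both increases and decreases relative to DMSO controls.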

[8] = biological target: Retinoic acid receptor alpha (Homo sapiens) (UniProt P10276); test: ATG_DR5_RAR_CIS: Attagene CIS-FACTORIAL HepG2 Assay for human Retinoic Acid Receptor Alpha (RARE), DR5 submotif (AID 2282934); conditions: HepG2 Attagene cis-factorial RARE DR5 reporter, mRNA; actives raise or lower the signal;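 as to AC50: reporter responds to endogenous RAR alpha beta and gamma in HepG2 not RARA alone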
Summary of the method: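 Endpoint fitted in both directions relative to DMSO as negative control. It reflects DR5 cis-element reporter mRNA induction in transiently transfected HepG2 cells, measured 24 h after dosing through RT-PCR and fluorescent capillary electrophoresis.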

[9] = biological target: Transcription factor E2F1 (Homo sapiens) (UniProt Q01094); test: ATG_E2F_CIS: Attagene CIS-FACTORIAL HepG2 Assay for human E2F Transcription Factor 1 (AID 2282935); conditions: HepG2 Attagene cis-reporter, E2F reporter RNA transcripts; actives raise or lower the signal
Summary of the method: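 In this cis-factorial format, endogenous factor activity drives transfected reporters in HepG2; transcripts collected at 24 h are quantified by fluorescence after RT-PCR and capillary separation.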

[10] = ATG_E_Box_CIS: Attagene CIS-FACTORIAL HepG2 Assay for human Enhancer Box (E-box) (AID 2282936); conditions: HepG2 E-box cis-reporter transcription, actives raise or lower the signal
Summary of the method: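 Measured 24 h post-dosing in HepG2 cells transfected with multiple cis-regulated reporter units, signal being reporter mRNA induction detected by fluorescent RT-PCR with capillary electrophoresis; gain or loss fitted against DMSO.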

[11] = ATG_M_61_CIS: Attagene CIS-FACTORIAL HepG2 Assay for M61 Transcription Factor (Internal Marker) (AID 2282937); conditions: HepG2 Attagene CIS-FACTORIAL M61 internal marker reporter; actives raise or lower the signal
Summary of the method: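 HepG2 cells transiently transfected with cis-element-driven multiple reporter transcription units, dosed for 24 h. Reporter mRNA measured by RT-PCR, 6-FAM primer-extension labelling, HpaI digestion and capillary electrophoresis; bidirectional fit versus DMSO baseline.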

[12] = ATG_M_19_CIS: Attagene CIS-FACTORIAL HepG2 Assay for M19 Transcription Factor (Internal Marker) (AID 2282939); conditions: HepG2 Attagene CIS-FACTORIAL M19 internal marker reporter; actives raise or lower the signal
Summary of the method: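 HepG2, MRTU transient transfection, 24 h dosing. Total RNA → RT-PCR → 6-FAM primer extension → HpaI digest → CE fluorescence. Bidirectional curve fit, DMSO negative control.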

[13] = ATG_BRE_CIS: Attagene CIS-FACTORIAL HepG2 Assay for human Bone Morphogenetic Protein (BMP) Response Element (BRE) (AID 2282933); conditions: HepG2 BMP response element reporter, Attagene transcription factor profiling; actives raise or lower the signal
Summary of the method: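 Fluorescence-labelled reporter cDNA fragments, separated by capillary electrophoresis, gave the signal for this component of a 52-readout multiplex. HepG2 cells were transfected, exposed to chemicals for 24 h, and compared with DMSO using bidirectional fitting.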

[14] = ATG_EGR_CIS: Attagene CIS-FACTORIAL HepG2 Assay for human Early Growth Response 1 (EGR1) (AID 2282938); conditions: HepG2 Attagene CIS-FACTORIAL EGR reporter mRNA; actives raise or lower the signal
Summary of the method: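 HepG2 cells transiently transfected with cis-promoter-driven multiplexed reporter transcription units; reporter mRNA measured 24 h after compound dosing by RT-PCR, 6-FAM primer extension, HpaI digestion and capillary electrophoresis. Bidirectional fit versus DMSO baseline.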

Measured: AC50

Sequence of Aryl hydrocarbon receptor (Homo sapiens) (P35869 whole entry, looked up): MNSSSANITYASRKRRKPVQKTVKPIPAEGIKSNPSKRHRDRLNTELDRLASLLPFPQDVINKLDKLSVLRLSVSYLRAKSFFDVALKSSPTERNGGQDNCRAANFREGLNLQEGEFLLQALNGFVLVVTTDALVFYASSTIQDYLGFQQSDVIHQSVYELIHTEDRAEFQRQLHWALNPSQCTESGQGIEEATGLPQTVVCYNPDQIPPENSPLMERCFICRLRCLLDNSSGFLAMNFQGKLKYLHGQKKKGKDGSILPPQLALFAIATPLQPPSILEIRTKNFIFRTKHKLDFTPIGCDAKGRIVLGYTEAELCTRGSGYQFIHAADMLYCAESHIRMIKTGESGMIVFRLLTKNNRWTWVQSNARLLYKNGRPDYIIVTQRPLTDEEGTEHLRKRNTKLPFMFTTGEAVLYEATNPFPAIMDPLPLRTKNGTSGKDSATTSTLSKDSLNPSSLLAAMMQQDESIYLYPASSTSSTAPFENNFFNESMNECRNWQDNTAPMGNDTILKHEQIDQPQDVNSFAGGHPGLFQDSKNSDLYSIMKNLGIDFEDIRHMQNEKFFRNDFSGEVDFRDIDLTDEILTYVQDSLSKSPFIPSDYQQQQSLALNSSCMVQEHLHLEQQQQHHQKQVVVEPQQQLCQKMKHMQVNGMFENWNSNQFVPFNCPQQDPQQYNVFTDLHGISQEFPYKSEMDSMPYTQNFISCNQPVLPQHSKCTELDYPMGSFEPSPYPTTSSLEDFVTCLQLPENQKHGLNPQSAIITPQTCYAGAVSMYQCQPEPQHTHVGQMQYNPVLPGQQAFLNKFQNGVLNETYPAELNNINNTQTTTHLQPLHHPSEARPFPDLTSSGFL
Sequence of Transcription factor E2F1 (Homo sapiens) (Q01094 whole entry, looked up): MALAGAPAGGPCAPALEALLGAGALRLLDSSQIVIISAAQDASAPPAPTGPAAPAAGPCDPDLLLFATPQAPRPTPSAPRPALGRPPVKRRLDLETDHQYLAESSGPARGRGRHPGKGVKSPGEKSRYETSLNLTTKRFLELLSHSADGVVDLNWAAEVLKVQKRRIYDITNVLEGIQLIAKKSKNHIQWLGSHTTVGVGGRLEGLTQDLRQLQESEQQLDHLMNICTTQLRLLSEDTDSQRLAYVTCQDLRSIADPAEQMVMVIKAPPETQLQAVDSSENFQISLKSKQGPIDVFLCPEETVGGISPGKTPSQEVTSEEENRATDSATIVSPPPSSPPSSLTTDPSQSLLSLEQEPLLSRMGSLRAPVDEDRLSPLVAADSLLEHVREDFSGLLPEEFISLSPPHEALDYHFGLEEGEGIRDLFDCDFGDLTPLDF
Sequence of Retinoic acid receptor alpha (Homo sapiens) (P10276 whole entry, looked up): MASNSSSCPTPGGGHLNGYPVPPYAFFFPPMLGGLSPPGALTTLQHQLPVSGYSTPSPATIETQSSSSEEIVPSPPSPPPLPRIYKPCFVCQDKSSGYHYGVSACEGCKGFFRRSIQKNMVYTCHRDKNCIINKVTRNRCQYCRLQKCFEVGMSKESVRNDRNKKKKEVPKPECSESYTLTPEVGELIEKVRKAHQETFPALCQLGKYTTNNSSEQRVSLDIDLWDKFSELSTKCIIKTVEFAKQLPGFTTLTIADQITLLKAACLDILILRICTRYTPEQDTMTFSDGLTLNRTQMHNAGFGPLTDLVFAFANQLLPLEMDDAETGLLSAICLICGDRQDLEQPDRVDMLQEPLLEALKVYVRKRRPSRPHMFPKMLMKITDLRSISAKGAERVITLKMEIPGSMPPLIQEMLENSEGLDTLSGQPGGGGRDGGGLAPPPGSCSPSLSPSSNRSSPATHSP
Sequence of CCAAT/enhancer-binding protein beta (Homo sapiens) (P17676 whole entry, looked up): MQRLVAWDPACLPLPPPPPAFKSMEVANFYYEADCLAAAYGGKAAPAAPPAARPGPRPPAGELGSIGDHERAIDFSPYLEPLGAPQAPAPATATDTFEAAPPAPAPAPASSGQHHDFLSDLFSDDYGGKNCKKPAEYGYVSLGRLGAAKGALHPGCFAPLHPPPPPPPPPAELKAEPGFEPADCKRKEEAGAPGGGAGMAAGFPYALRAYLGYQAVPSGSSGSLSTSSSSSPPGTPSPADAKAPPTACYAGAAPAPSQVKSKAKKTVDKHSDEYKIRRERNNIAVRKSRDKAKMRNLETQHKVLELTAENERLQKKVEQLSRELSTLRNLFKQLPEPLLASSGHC

CC(C=O)Cc1ccc2c(c1)OCO2 (stereo not given)
not listed: [13] | [14]
inactive: all other assays above

Cc1ccccc1OP(=O)(Oc1ccccc1)Oc1ccccc1
active: [3] 76.5 µM | [4] 12.3 µM | [6] 47.9 µM | [13] 64.2 µM | [8] 32 µM
not listed: [9]
inactive: all other assays above

c1ccc2sc(SNC3CCCCC3)nc2c1
active: [5] 4.84 µM | [6] 52.1 µM | [7] 149 µM
not listed: [13]
inactive: all other assays above

BrCCCCBr
not listed: [9]
inactive: all other assays above

CN(CCCC(O)c1cccnc1)N=O (stereo not given)
not listed: [13]
inactive: all other assays above

CCN(CCO)CCO
not listed: [13]
inactive: all other assays above

CN(C)CCN(C)C
not listed: [10]
inactive: all other assays above

Nc1ncn[nH]1
not listed: [13]
inactive: all other assays above

CC(F)(F)CC(F)(F)F
not listed: [10] | [13] | [14]
inactive: all other assays above

O=S1OC[C@@H]2[C@H](CO1)[C@]1(Cl)C(Cl)=C(Cl)[C@@]2(Cl)C1(Cl)Cl (stereo not given in full)
active: [3] 100 µM | [4] 27.1 µM | [6] 100 µM
not listed: [9]
inactive: all other assays above

Nc1ccc(Br)cc1
active: [5] 25.4 µM
not listed: [9]
inactive: all other assays above

CCOP(=O)(OCC)OC(=CCl)c1ccc(Cl)cc1Cl
not listed: [13]
inactive: all other assays above

O=[N+]([O-])c1cccc2ccccc12
active: [5] 51.4 µM
not listed: [7] | [12]
inactive: all other assays above

CCCCCCCCBr
not listed: [6]
inactive: all other assays above

CC[N+](CC)(CC)CC
not listed: [6] | [10]
inactive: all other assays above
